In the library only some 11% were active in any assay of this set; here they are far more common.
Pf growth 96h – P. falciparum growth inhibition at 96 hour, primary screen for plastid delayed-death inhibitors | P. falciparum luciferase reporter growth, 96 h | Potency, µM (doses to about 28.7 µM), inactives show at the top dose activity change, negative = inhibition, actives largely listed as inhibitors | 320,000 tested, 6.9% active | AID 504834
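Cell-based qHTS: luciferase-tagged P. falciparum in erythrocytes (2% hematocrit, 0.05% parasitemia final) incubated with compounds for 96 hours, 37 C, 5% CO2; luciferase detection reagent then added and luminescence measured.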
Pf growth 48h – inhibits P. falciparum growth in the first generation, 48 h | Potency, µM (highest dose often 28.7 µM), inactives show top-dose activity change, negative = inhibition, usual class: inhibitors | 310,000 tested, 5.9% active | AID 504832 | P. falciparum luciferase growth in erythrocytes, 48 h
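First compound was added to culture medium, then infected red cells at 0.1% parasitemia and 2% hematocrit (final). After incubation at 37 C under 5% CO2, luciferase detection reagent was dispensed and light output recorded.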
HCV inh – inhibitors of hepatitis C virus infection; Huh7.5.1 HCVcc-Cre infection, luciferase reporter, 44 h; Potency, µM (series often up to 41.8 µM), for inactives: at the top dose activity change, negative = inhibition, usual class: inhibitors; 340,000 tested, 3.4% active; AID 651820
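1,000 cells/well; 4 h culture; + compound; + HCVcc-Cre (~0.5 moi); 44 h; luciferase substrate, RT 15 min; read 15 sec.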
AMA1-RON2 inh – disrupts binding of P. falciparum AMA1 to RON2; AlphaScreen AMA1-biotinylated RON2 peptide binding; AID 720542; Potency, µM (doses to about 58.2 µM), without a hit: at the highest dose activity change, negative = inhibition, actives largely listed as inhibitors; 360,000 tested, 0.2% active;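 also: 0% = vehicle wells and -100% = peptide control; nearly all actives have a fitted effect of over 45% in size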
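AMA1 (3D7) with his tag at 25 nM final met compounds first, then biotinylated RON2 peptide at 25 nM; detection used donor plus acceptor beads, 10 µg/mL apiece, read by AlphaScreen after 30 min at room temperature.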
Starred values were filed as active, the others as inactive; ? = inconclusive; nt = no result shown; [ ] = remark or other dose. Calls follow the shape of the dose curve; as a rule, active = well fitted curve in the direction sought with a large enough effect; inconclusive = small, poorly fitted or top-dose-only effect, or another doubt; inactive = no such curve, though single readings can be large; an effect the other way counts as inactive or inconclusive. Unless noted, % is scaled to controls: 0 for no effect and ±100 for the full control effect; potency is read from the fitted curve at half-maximal effect.

SMILES	Pf growth 96h	Pf growth 48h	HCV inh	AMA1-RON2 inh
COc1cc(C2c3c(-c4ccccc4O)n[nH]c3C(=O)N2Cc2ccco2)cc(OC)c1OC (stereo not drawn)	7.4µM*	12µM*	-8%	48%
CC(=O)c1cccc(NC(=S)NNC(=O)c2ccco2)c1	?	17%	18%	90%
CC(C)(C)C1CCc2c(C(=O)NNC(=O)CCCC(=O)O)csc2C1 (stereo not drawn)	-20%	-2%	14%	23%
O=C(CN1C(=O)NC2(CCCC2)C1=O)Nc1ccccc1F	nt	12%	1%	7%
Cc1ccc(S(=O)(=O)N2CCN(C(=O)CCC(=O)NCc3ccc(F)cc3)CC2)cc1	-3%	-22%	31%	-1%
COc1cccc(CNCC(=O)NC(=O)NC2CCCC2)c1	nt	nt	2%	-26%
COc1ccc(NC(=S)N/N=C2\CC(C)(C)Oc3ccc(O)cc32)cc1	-2%	?	?	16%
COCCNC(=S)N(CCc1c(C)[nH]c2ccccc12)Cc1ccco1	4%	-8%	-13%	-14%
CC(C)C[C@H](NC(=O)c1nc[nH]c1C(=O)N[C@@H](CC(C)C)C(=O)OCc1ccccc1)C(=O)OCc1ccccc1	12µM*	?	?	155%
O=C(NCCCN=C1NS(=O)(=O)c2ccccc21)c1ccc(Cl)cc1	?	3%	21%	15%
COc1cc(/C=C2\SC(=Nc3ccccc3)N(CCc3c[nH]c4ccccc34)C2=O)ccc1OC(C)C(=O)O (stereo not drawn)	5.2µM*	10µM*	?	-15%
CCCC(=O)NC(c1ccc(N(C)C)cc1)c1c(O)ccc2ccccc12 (stereo not drawn)	12µM*	?	2%	?
O=C(CSc1ncnc2ccccc12)Nc1cc(S(=O)(=O)N2CCCCC2)ccc1Cl	?	?	10µM*	-16%
Cc1cc2nc(C)c(Cl)c(=O)n2[nH]1	0%	-11%	9%	22%
COc1ccccc1-c1nn2c(C3COc4ccccc4O3)nnc2s1 (stereo not drawn)	3.7µM*	14%	-19%	6%
Cc1ccc(C(=O)C(c2ccccc2)N2Cc3ccccc3C2=N)cc1 (stereo not drawn)	10µM*	?	?	?
O=C(CSc1ccc2nnc(CCNS(=O)(=O)c3ccccc3)n2n1)Nc1nc2ccccc2s1	12%	11%	-24%	16%
COc1ccc(CN2CCCC(CO)(Cc3ccc(F)cc3)C2)cc1C (stereo not drawn)	?	15µM*	-8%	0%
CCOc1cc(C2NC(=O)NC(C)=C2C(=O)OCc2ccccc2)ccc1O (stereo not drawn)	-10%	2.3µM*	-27%	-1%
Cc1ccc(C2c3c(oc4cc(C)c(C)cc4c3=O)C(=O)N2CCCN2CCOCC2)cc1 (stereo not drawn)	?	5.2µM*	-4%	5%
COc1ccc(OC)c(/C=C/C(=O)N2CCN(S(=O)(=O)c3cc(C)ccc3C)CC2)c1	?	?	?	16%
O=C(Nc1nc(-c2ccccn2)cs1)c1cc2ccccc2o1	?	?	?	-73%
CC1=C(Nc2ccc(C(=O)O)cc2)C(=O)c2ccccc2C1=O	26%	52%	?	-12%
COc1ccc(C(C)=O)cc1COC(=O)c1cc2ccccc2cc1O	-20%	-15%	-22%	-15%
COc1cc(NC(=O)C2C3C=CC(C3)C2C(=O)O)c(OC)cc1Cl (stereo not drawn)	-28%	12%	7%	-11%
SMILES	Pf growth 96h	Pf growth 48h	HCV inh	AMA1-RON2 inh
Cc1nc(SCC(=O)Nc2ccc(F)cc2)c2oc3ccccc3c2n1	nt	6%	-9%	2%
Cc1ccc(S(=O)(=O)N2CCC(=O)N(C(COCc3cccc(C(F)(F)F)c3)Cc3ccccc3)CC2)cc1 (stereo not drawn)	6.6µM*	?	10µM*	-7%
Cc1ccc(N(C(=O)CNC(=O)c2ccco2)C(C(=O)NC2CCCCC2)c2ccncc2)cc1F (stereo not drawn)	?	-9%	0%	-2%
Cc1[nH]n(-c2ccccc2)c(=O)c1/C=N/N1C(=O)c2cccc3cccc(c23)C1=O	23%	9%	-25%	78%
Cc1onc(-c2c(Cl)cccc2Cl)c1C(=O)N1CCN(c2ccccc2F)CC1	?	13µM*	?	21%
CSCCC(NC(=O)C1CC1)c1nc2ccccc2[nH]1 (stereo not drawn)	-2%	10%	13%	-5%
CCCNC(=O)C1(CC2CC(c3ccccc3)=NO2)CCN(C(=O)c2ccccc2)CC1 (stereo not drawn)	?	12µM*	5%	1%
O=C(Nc1ccn(Cc2c(F)c(F)cc(F)c2F)n1)c1ccc(COc2ccccc2Cl)cc1	0.23µM*	?	13µM*	-4%
COC(=O)c1[nH]c2ccccc2c1NC(=O)Oc1ccccc1	78%	nt	14%	-4%
C=CCSc1nnc(NC(=O)C2CC(=O)N(Cc3ccc(C)cc3)C2)s1 (stereo not drawn)	-3%	?	-13%	-2%
O=C(CSc1n[nH]c(-c2ccccc2)n1)c1ccccc1	68%	22%	-8%	26%
O=C(NC(NC(=S)Nc1ccc(Cl)cc1Cl)C(Cl)(Cl)Cl)c1cccc([N+](=O)[O-])c1 (stereo not drawn)	?	1.7µM*	?	9%
COc1cc(CNc2ccc(S(N)(=O)=O)cc2)ccc1OCc1ccccc1F	nt	nt	11µM*	-9%
O=C(NCCC1=CCCCC1)C1CCN(S(=O)(=O)c2ccc(Br)s2)CC1	?	?	-22%	-3%
CC(C)N1C(=O)c2ccccc2C1C(=O)NCCc1ccccc1 (stereo not drawn)	8.3µM*	16%	3%	-4%
CCOC(=O)[C@@H]1[C@H]2COc3ccccc3[C@H]2N2C(=O)N(c3ccc(C(F)(F)F)cc3)C(=O)[C@]12C	5.2µM*	10µM*	-21%	-7%
O=C(NC(Cc1cccc(F)c1)C(=O)O)C1CCCCC1 (stereo not drawn)	19%	21%	2.8µM*	-1%
Nc1c(-c2ccccc2)c(CSc2nc3ccccc3[nH]2)nn1-c1ccc(Cl)cc1	?	-33%	11µM*	-1%
O=[N+]([O-])c1cc2cccnc2c2ncccc12	9.3µM*	4.7µM*	?	126%
CCCCCCC(O)(c1ccccc1)C(CN1CCOCC1)c1ccccc1 (stereo not drawn)	3%	3.3µM*	?	0%
O=C(NCC(c1ccco1)N1CCN(c2ccccc2F)CC1)C1CCCCC1 (stereo not drawn)	-23%	12µM*	?	17%
C=C(C)CNC(=S)N/N=C/c1ccc([N+](=O)[O-])cc1	15%	12µM*	-20%	58%
COC(=O)c1sc2nc(SCc3ccccc3C)n(N)c(=O)c2c1C	?	-5%	?	5%
CCOC(=O)[C@@H]1[C@H]2COc3ccc(Br)cc3[C@@H]2N2C(=O)N(c3ccc(OC)cc3)C(=O)[C@]12C	3.3µM*	-2%	15%	0%
